Tau fibril ThT: inhibitors of human tau fibril formation, thioflavin T binding. 270,000 compounds, 2.1% hits. recombinant tau K18 P301L, heparin-induced fibrillization, ThT fluorescence. P10636. AID 1460. Potency, µM (highest dose often 57.4 µM), without a hit: top-dose activity, negative = inhibition, actives largely listed as inhibitors; also: potency is read from the fitted curve at half-maximal effect; nearly all actives have a fitted effect of over 55% in size
Target sequence (P10636 561-689 P618L limits assumed): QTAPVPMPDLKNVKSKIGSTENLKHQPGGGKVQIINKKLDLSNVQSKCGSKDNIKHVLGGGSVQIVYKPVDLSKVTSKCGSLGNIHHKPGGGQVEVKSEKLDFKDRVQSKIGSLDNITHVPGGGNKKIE
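Heparin-induced (20 uM) aggregation of recombinant human K18 P301L tau, 15 uM unlabeled with 0.24 uM labeled, pH 7 acetate buffer, 6 hr at 37 C with compound. Fibrils quantified by 30 uM ThT fluorescence after 1 hr ambient incubation.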
Tau FP inhib: blocks human tau fibril formation measured by polarization; P10636; K18 P301L tau heparin fibrillization, Alexa594 FP, 6 h; Potency, µM (series often up to 57.7 µM), without a hit: at the top dose activity, negative = inhibition, hits mostly inhibitors; 280,000 compounds, 0.39% hits; also: potency is read from the fitted curve at half-maximal effect; nearly all actives have a fitted effect of over 55% in size
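Recombinant K18 P301L […], labeled with Alexa 594 at 0.24 uM over 15 uM unlabeled; heparin inducer 20 uM final; 37 C, 6 hr; FP endpoint.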
USP1 inh: inhibitors of human USP1/UAF1 deubiquitinase | O94782 | recombinant USP1/UAF1, Ub-Rhodamine cleavage fluorescence | Potency, µM (highest dose often 57.1 µM), inactives show at the top dose activity change, negative = inhibition, most hits filed as inhibitors | 390,000 compounds, 0.23% hits | AID 743255; also: potency is read from the fitted curve at half-maximal effect; nearly all actives have a fitted effect of over 60% in size
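USP1/UAF1 complex at 1 nM was preincubated with compound for 15 min at room temperature, then Ub-Rho substrate (150nM final) was added. Fluorescence (480/540 nm) was read kinetically, 6 reads every 60 seconds.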
Tau fluor counter: counter-screen for tau fibril formation inhibitors; tau K18 P301L Alexa594 fluorescence, heparin fibrillization; Potency, µM (top dose mostly 57.7 µM), for inactives: top-dose activity change, negative = decrease; 280,000 compounds, 0.93% hits; AID 1463; also: potency is read from the fitted curve at half-maximal effect; nearly all actives have a fitted effect of over 55% in size
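Human tau K18 P301L (15 uM unlabeled, 0.24 uM Alexa 594-labeled) in 100 mM sodium acetate pH 7 with 20 uM heparin, 6 hr at 37 C. ThT 30 uM added, 1 hr ambient; Alexa 594 FP and total fluorescence read at 555/632 nm.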
FBPA coupling cs: coupling enzyme interference in Giardia aldolase counter-screen | coupling enzyme system counterscreen, AmpLite Red fluorescence | activity change, negative = inhibition, % at 58.2 µM, hits read low | 290,000 compounds, 0.67% hits | AID 2472; in the data active = activity change below about -30%
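Coupling enzymes only (glyceraldehyde-3-phosphate) + compound, at 57.5 uM final, 10 min RT; add substrate/coupling/AmpLite Red mix, 20 min RT; fluorescence ex 525/em 598 nm. Actives flag coupling-system interference.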
* hit, by the source's call; ? = inconclusive; . = no result shown; ! = not confirmed by another sample; [ ] = remark or other dose. Shown are actives, neighbours in structure and some others; about 2.3% of the full set was active somewhere. Unless noted, calls follow the shape of the dose curve; as a rule, active = well fitted curve in the direction sought with a large enough effect; inconclusive = small, poorly fitted or top-dose-only effect, or another doubt; inactive = no such curve, though single readings can be large; an effect the other way counts as inactive or inconclusive. % is scaled to controls: 0 for no effect and ±100 for the full control effect.

SMILES	Tau fibril ThT	Tau FP inhib	USP1 inh	Tau fluor counter	FBPA coupling cs
COc1ccc(C(=O)Nc2ccc(-c3nc4ccccc4s3)c(Cl)c2)cc1Cl	2.2%	?	0.0%	-20.9%	.
CCCN1CCc2cc(O)cc3c2[C@H]1Cc1ccc(O)c(O)c1-3	.	.	-8.0%	.	.
O=C(C1CCN(S(=O)(=O)c2ccc(Br)s2)CC1)N1CCN(c2cccc(C(F)(F)F)c2)CC1	-19.7%	8.8%	?	-26.0%	.
O=c1[nH]c(=S)[nH]c(O)c1N=Nc1cccc(S(=O)(=O)N2CCOCC2)c1	?	-2.2%	-22.6%	-5.0%	-2.3
c1cc[n+]2c(c1)-c1cccc[n+]1CC2	.	.	.	.	-35.4*
O=[N+]([O-])c1ccc(N2CCCCC2)c2ncccc12	15.8µM*	-14.8%	-12.2%	?	-17.8
COC(=O)C1(C)C=C2C(=C(C)C(=O)C2C)CN1 (centres undefined)	-10.4%	-0.1%	.	-5.9%	-5.9
Nc1cc2nc3ccccc3nc2cc1N	10µM*	?	-18.8%	?	-33.8*
CCn1nc(/C=C/c2ccccc2)nc2c(=O)n(C)c(=O)nc1-2	-7.7%	1.6%	1.12µM*	-4.7%	1.2
CC[C@H](C)/C=C(C)/C=C/C1=CC2=C(Cl)C(=O)[C@](C)(OC(C)=O)C(=O)C2=CO1	.	.	25.1µM*	.	.
O=C1NC(=S)NC(=O)C1=Cc1cccc2cc3ccccc3cc12	11.2µM*	-16.5%	?	15.8µM*[quencher]	-0.1
O=C(OCC(=O)c1ccc([N+](=O)[O-])cc1)/C(=C/c1ccc(Cl)cc1)NC(=O)c1ccccc1	28.2µM*	?	-21.6%	-13.5%	-0.8
CN(C)[C@@H]1C(=O)C(C(N)=O)=C(O)[C@]2(O)C(=O)C3=C(O)c4c(O)cccc4[C@@](C)(O)[C@H]3[C@H](O)[C@@H]12	.	.	.	.	-7.3
Cc1ccc2c(c1)NP(=S)(Oc1ccccc1)N2 (centres undefined)	.	.	-13.0%	.	.
N[C@@H](CCl)C(=O)O	-7.1%	2.8%	?	-0.9%	.
O=S1(=O)CCN(CCc2c[nH]c3ccccc23)CC1	0.3%	8.2%	-12.5%	2.1%	0.0
CN(c1ccc(O)cc1)c1ccc([N+](=O)[O-])c2nonc12	.	.	-16.2%	.	.
COP(=S)(OC)SCN1C(=O)c2ccccc2C1=O	35.5µM*	?	9.6%	-19.0%	2.9
O=c1[nH]c(=S)n(C2CC2)c(O)c1/C=N/Nc1ccccc1	11.2µM*	?	-6.3%	-29.0%	-1.0
O=[N+]([O-])c1c2ccccc2cc2ccccc12	.	.	-15.4%	.	.
COc1ccc(-c2cc(=O)c3cc(OCC(=O)OC(C)C)ccc3o2)cc1	?	3.6%	-18.5%	-12.4%	.
O=c1[nH]c(=S)[nH]c(O)c1N=Nc1ccc2c(c1)OCO2	3.98µM*	8.4%	-20.1%	-10.9%	0.4
COc1ccc(-c2cnnn2-c2ccc(NC(=O)c3ccc(S(=O)(=O)N(C)C)cc3)cc2)cc1	1.0%	-13.6%	-3.6%	?	.
COc1ccc(-c2nnc3n2N(C(C)=O)C(c2ccc(Cl)c(Cl)c2)=C(C(C)=O)S3)cc1	?	-10.4%	?	-24.7%	.
O=C(NCc1ccc2c(c1)CCN2C(=O)c1ccccc1)Nc1cccc(C(F)(F)F)c1	2.1%	?	-26.0%	?	.
SMILES	Tau fibril ThT	Tau FP inhib	USP1 inh	Tau fluor counter	FBPA coupling cs
CN1CCN(c2ncc3ncc(=O)n(C)c3n2)CC1	.	.	.	.	2.0
COc1ccc(C=C2C(=O)NC(=S)NC2=O)cc1	.	.	-2.4%	.	.
CN1C(=O)C(Cc2cccc3ccccc23)C(=O)N(C)C1=O	25.1µM*	?	?	-20.5%	-21.2
[O-]/[N+](=C/c1cccnc1)c1ccc(Br)cc1	28.2µM*	?	-14.9%	-20.3%	-4.7
O=C1NC(=O)N(c2cccc(Cl)c2)C(=O)/C1=C\c1ccc(Sc2nc3ccccc3[nH]2)o1	12.6µM*	?	-14.0%	?	5.5
CCCCC(=O)N/N=C/c1c(O)n(C2CC2)c(=S)[nH]c1=O	?	6.4%	-13.3%	-8.9%	2.6
O=c1[nH]c(=S)n(-c2ccccc2F)c(O)c1C=Nc1ccc(N2CCOCC2)cc1	?	-9.1%	25.1µM*	-20.9%	-0.9
Cc1cccc(Oc2nc3c(C)cccn3c(=O)c2/C=C(\C#N)c2nc3ccccc3s2)c1	?	-11.0%	-5.5%	-9.2%	.
Cc1ccccc1-n1c(O)c(C=Nc2ccc(N(C)C)cc2)c(=O)[nH]c1=O	28.2µM*	?	-18.9%	?	-3.2
NC(Cc1cc(O)c(O)cc1O)C(=O)O (centres undefined)	14.1µM*	?	.	?	.
N#CSCC(=O)N1c2ccccc2CCc2ccccc21	14.1µM*	?	-6.5%	-18.9%	0.8
COC(=O)[C@@H]1[C@@H](C(=O)OC)C2(c3ccccc3-c3ccccc32)N(c2ccc(Cl)cc2)N1C#N	25.1µM*	?	-13.5%	-15.0%	-4.6
CCc1c(C)nc(N)nc1N1N=C1SC(C(C)=O)C(C)=O	17.8µM*	?	-15.9%	-19.8%	-0.8
COc1ccccc1NC(=O)c1oc2ccccc2c1NC(=O)c1ccccc1C(F)(F)F	-0.8%	?	-6.9%	?	.
O=S1(=O)N(CCN2CC=C(c3c[nH]c4cc(F)ccc34)CC2)c2cccc3c2N1CCC3	?	11.6%	-30.5%	8.91µM*[quencher]	.
COCCOC(=O)C1=C(C)OC(N)=C(C(=O)OC)C12C(=O)Nc1ccccc12 (centres undefined)	39.8µM*	?	-12.4%	-20.8%	0.8
Cn1nc(-c2ccc(C(=O)Nc3ccc(OC(F)(F)F)cc3)cc2)c2ccccc2c1=O	12.0%	?	?	-12.0%	.
